This note sets out measurements from ChEMBL document CHEMBL3988442, “University of Dundee, Small-Polar-MMV Screening Library” (2021).

Where “and” joins values, the source holds several entries; their conditions need not be identical. Equal entries are not always repeated. For part of these data: Potency and affinity values are given separately.

Common to all, as to set-up: scale not given: direction of the effect not stated beside the values
The target in test [1] is Protein translocase subunit SecA (Escherichia coli (strain K12)) (UniProt P10408). The test can be described thus: Assay to Identify E. coli SecA ATPase Inhibitors. The class given is functional. To be noted: 30 µM.
For test [2], the target named is T1, Ubiquitin-activating enzyme e1, putative (Leishmania donovani (strain BPK282A1)) (UniProt E9BSI1).
T1 sequence (whole entry): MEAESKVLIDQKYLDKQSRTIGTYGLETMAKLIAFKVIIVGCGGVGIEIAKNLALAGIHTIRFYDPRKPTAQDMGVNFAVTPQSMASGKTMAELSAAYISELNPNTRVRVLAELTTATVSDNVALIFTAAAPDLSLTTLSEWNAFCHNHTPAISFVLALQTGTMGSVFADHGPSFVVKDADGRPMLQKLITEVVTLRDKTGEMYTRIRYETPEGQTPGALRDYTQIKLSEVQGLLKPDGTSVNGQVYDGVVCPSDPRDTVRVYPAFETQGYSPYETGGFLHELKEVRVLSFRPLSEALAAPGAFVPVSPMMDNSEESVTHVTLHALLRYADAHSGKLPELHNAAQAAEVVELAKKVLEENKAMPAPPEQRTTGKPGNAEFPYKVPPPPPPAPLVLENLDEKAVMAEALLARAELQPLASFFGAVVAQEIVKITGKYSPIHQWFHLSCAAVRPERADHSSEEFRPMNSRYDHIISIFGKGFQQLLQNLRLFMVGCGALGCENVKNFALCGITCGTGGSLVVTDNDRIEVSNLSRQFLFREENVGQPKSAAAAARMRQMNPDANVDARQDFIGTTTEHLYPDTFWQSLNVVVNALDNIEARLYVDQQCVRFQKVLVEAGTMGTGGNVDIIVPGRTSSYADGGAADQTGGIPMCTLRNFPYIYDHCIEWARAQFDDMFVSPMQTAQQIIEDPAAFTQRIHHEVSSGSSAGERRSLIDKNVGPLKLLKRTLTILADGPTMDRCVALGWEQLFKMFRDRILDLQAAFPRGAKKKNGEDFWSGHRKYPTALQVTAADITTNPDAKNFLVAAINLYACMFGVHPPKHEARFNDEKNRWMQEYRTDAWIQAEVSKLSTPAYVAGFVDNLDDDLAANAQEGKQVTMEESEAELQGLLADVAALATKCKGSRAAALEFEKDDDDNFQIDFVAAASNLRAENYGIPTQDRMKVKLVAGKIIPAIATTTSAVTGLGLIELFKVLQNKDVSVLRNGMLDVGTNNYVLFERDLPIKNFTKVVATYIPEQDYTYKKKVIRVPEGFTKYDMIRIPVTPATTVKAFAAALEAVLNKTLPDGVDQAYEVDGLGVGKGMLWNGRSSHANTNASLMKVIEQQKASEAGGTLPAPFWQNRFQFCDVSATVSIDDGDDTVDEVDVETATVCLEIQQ
The test can be described thus: Leishmania donovani Ubiquitin Activating Enzyme (LdE1). The class given is functional. To be noted: 30 µM.

Test [3] addresses AMP-activated protein kinase, AMPK (Homo sapiens) (UniProt P54646+O43741+P54619+Q9UGJ0+Q9Y478+Q13131+Q9UGI9). Briefly: AMP-dependent Kinase enzyme assay. An in vitro enzyme assay that detects ADP turnover that is directly proportional to AMPK activity. This uses naive AMPK that is activated during the assay with MK-8722. Type of test: functional. The settings on record: 30 µM.

The target in test [4] is Sialic acid-binding Ig-like lectin 9 (Homo sapiens) (UniProt Q9Y336). The test can be described thus: Hs-Siglec9 ALPHAscreen SOP 20170721. To be noted: 10 µM.
Test [5] deals with Trypanosoma cruzi. The test can be described thus: Trypanosoma cruzi phosphomannomutase and mannose-1-phosphate guanylyltransferase assay. Type of test: functional. To be noted: 10 µM.
In test [6] the target is T2, Arginase-2, mitochondrial (Homo sapiens) (UniProt P78540).
T2 sequence (whole entry): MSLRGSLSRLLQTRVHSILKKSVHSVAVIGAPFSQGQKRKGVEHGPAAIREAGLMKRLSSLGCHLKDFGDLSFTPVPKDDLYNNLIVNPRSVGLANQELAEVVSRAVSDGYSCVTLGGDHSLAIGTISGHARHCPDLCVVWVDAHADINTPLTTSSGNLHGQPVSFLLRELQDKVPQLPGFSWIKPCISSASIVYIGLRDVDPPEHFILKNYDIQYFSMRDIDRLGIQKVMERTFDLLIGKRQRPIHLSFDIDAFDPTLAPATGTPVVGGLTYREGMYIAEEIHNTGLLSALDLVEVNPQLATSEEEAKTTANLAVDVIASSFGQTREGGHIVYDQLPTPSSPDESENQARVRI
The test can be described thus: in vitro enzyme assay to detect the production of urea directly proportional to the activity of Arginase II. Further: in the data most compounds retested in dose-response had high values. Type of test: functional.

Test [7] has as its target T3, Proteasome subunit beta (Trypanosoma cruzi) (UniProt O96673).
T3 sequence (whole entry): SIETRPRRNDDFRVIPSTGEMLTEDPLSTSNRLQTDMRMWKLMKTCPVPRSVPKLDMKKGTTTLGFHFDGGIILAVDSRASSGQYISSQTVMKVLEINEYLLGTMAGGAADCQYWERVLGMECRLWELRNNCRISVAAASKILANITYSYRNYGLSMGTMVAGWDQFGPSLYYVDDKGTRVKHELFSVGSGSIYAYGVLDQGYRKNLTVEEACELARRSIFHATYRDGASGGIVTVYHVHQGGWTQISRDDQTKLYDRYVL
Briefly: Trypanosoma cruzi proteasome chymotrypsin-like activity (TcProtChymo) assay. Further: in the data most compounds retested in dose-response had high values. To be noted: 9.37 µM. The class given is functional.

Test [8] concerns N/A. The test can be described thus: Trypanosoma cruzi proteasome luciferase counter-screen. The class given is functional. The settings on record: 9.37 µM.
For test [9], the species on record is Homo sapiens. Briefly: To identify inhibition of the IFN signalling (Jak-Stat) pathway via expression of an eGFP reporter gene under the control of an IFN-stimulated response element (ISRE) containing MxA promoter. To be noted: 30 µM. Type of test: functional.
Test [10] has as its target T4, Tyrosyl-tRNA synthetase, putative (Trypanosoma cruzi (strain CL Brener)) (UniProt Q4DSP6).
T4 sequence (whole entry): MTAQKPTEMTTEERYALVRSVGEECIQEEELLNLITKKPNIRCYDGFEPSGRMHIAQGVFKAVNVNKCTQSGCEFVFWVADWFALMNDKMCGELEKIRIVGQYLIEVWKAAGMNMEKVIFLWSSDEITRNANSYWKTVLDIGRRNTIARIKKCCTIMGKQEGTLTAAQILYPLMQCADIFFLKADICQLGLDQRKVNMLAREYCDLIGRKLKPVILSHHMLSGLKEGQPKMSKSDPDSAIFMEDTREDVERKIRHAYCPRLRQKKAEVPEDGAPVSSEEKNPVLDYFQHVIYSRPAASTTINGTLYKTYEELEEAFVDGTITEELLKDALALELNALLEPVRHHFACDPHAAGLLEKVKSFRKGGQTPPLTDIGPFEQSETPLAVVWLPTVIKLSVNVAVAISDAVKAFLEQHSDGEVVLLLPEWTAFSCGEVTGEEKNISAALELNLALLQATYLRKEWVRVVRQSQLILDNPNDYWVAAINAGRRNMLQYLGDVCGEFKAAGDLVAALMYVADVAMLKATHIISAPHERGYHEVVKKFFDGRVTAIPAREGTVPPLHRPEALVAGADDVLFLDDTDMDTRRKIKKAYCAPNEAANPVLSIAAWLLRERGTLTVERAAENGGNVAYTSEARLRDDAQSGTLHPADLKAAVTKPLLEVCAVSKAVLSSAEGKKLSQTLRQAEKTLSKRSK
The test can be described thus: Trypanosoma cruzi tyrosyl tRNA synthetase (TcYRS) _High Tyrosine SOP. Further: in the data most compounds retested in dose-response had high values. The settings on record: 30 µM. The class given is functional.

In test [11] the target is T4, Tyrosyl-tRNA synthetase, putative (Trypanosoma cruzi (strain CL Brener)). The test can be described thus: Trypanosoma cruzi tyrosyl tRNA synthetase (TcYRS) SOP. Type of test: functional. The settings on record: 30 µM.
Test [12] concerns the target Chromo domain-containing protein 1 (Saccharomyces cerevisiae (strain ATCC 204508 / S288c) (Baker's yeast)) (UniProt P32657). Briefly: ScCHD-1 Enzyme Inhibition Assay. Further: in the data most compounds retested in dose-response had high values. Type of test: functional. The settings on record: 30 µM.

Sequence of Chromo domain-containing protein 1 (Saccharomyces cerevisiae (strain ATCC 204508 / S288c) (Baker's yeast)) (P32657 whole entry, the tested form may be a part): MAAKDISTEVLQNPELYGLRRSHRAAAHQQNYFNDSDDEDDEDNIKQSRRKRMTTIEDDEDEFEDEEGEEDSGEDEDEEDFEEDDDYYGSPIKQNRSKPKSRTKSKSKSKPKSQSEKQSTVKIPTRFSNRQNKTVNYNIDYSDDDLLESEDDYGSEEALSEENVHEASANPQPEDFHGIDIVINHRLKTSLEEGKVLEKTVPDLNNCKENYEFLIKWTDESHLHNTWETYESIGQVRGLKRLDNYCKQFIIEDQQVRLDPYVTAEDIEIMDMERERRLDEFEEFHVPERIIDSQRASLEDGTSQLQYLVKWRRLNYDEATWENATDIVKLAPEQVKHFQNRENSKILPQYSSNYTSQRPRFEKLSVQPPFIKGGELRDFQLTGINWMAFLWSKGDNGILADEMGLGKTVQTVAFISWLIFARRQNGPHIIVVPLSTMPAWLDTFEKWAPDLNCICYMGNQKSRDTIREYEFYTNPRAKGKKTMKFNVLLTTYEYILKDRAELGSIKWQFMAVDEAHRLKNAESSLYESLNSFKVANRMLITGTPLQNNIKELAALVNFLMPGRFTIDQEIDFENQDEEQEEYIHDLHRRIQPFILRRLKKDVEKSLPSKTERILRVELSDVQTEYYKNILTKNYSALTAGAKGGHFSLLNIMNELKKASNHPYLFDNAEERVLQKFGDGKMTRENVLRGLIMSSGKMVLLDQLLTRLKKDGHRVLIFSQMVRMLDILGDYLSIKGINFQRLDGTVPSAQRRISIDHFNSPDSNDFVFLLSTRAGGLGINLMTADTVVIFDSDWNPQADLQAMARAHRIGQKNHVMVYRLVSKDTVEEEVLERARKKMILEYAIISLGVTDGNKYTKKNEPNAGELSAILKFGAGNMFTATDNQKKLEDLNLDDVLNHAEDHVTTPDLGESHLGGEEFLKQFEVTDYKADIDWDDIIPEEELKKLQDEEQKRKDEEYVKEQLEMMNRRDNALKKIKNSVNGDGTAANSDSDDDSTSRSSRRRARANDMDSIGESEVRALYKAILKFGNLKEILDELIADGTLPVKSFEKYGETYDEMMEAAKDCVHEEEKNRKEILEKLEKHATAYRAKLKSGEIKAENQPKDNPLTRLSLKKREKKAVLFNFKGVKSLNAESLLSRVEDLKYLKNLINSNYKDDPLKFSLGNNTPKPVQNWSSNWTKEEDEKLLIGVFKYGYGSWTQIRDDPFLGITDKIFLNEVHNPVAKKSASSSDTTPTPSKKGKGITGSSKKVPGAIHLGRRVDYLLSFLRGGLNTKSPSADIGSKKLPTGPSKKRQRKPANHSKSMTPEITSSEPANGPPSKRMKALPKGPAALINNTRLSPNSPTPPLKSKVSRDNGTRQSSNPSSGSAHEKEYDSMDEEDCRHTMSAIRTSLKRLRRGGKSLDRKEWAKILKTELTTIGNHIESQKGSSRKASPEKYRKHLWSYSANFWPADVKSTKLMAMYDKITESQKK
Sequence of Protein translocase subunit SecA (Escherichia coli (strain K12)) (P10408 whole entry): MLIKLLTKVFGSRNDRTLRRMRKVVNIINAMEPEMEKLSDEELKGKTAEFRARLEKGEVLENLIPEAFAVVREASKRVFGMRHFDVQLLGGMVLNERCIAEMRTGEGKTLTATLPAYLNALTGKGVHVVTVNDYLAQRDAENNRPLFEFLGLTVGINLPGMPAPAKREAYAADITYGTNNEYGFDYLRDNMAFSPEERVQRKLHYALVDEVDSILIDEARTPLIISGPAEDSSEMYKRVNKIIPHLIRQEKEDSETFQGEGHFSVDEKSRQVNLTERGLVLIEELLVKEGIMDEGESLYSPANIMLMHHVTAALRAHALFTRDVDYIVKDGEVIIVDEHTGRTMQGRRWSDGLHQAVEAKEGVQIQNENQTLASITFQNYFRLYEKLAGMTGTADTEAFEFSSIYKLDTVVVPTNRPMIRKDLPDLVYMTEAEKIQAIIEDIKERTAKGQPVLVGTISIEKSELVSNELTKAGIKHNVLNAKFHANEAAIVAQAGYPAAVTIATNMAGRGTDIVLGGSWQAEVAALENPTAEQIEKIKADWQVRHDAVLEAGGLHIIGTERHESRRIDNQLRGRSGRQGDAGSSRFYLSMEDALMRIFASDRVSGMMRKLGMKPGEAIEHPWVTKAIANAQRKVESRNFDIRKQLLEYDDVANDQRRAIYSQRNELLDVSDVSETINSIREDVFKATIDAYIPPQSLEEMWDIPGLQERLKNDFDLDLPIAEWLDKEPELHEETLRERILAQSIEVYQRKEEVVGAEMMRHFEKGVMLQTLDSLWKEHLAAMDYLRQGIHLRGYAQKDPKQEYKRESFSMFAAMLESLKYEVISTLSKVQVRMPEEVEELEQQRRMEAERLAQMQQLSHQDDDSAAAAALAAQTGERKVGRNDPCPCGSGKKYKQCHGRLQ
Sequence of Sialic acid-binding Ig-like lectin 9 (Homo sapiens) (Q9Y336 whole entry): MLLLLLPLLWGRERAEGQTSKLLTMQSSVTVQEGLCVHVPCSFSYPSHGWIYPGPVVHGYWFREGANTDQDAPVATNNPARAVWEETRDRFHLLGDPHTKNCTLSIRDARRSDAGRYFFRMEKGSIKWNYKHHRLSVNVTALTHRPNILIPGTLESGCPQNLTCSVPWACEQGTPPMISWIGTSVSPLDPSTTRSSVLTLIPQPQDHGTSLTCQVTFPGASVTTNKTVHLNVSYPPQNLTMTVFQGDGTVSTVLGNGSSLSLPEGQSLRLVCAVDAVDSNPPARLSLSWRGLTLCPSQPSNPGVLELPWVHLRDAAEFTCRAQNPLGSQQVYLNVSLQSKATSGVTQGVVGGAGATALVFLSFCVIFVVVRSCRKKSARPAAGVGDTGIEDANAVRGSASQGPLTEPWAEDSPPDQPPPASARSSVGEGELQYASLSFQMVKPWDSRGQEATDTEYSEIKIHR

`Cc1ccc(C)c(C(NC(=O)C2CC2)c2cccnc2)c1` (stereo unspecified): the Percent Effect in [1] is 0.279%; in test [2] it was 18.2%; in test [3] it was -0.34%; in test [4], -7.55%; in test [5], 4.24%; in test [6] (33.3 µM), -1.94%. The Percent Effect in [7] was 32.4% and 20.1% and 20.4%; in [8], 21.2% and 15.5%; in test [9] it was 6.26%; in test [10], 4.23%; in test [11], 8.97%; in test [12] it was -10.3%.

Turning to `Cn1cc(CN2C[C@@H]3COC[C@]3(C(=O)NCc3ccccn3)C2)cn1`, the Percent Effect in [1] was -3.43%; in [2], 5.33%; in test [3], 0.406%; in test [4], 6.2%; in [5], 0.772%; in [6] (30 µM), -0.54%. In addition, the Percent Effect in [6] (33.3 µM) is -54.3%; in [7], 4.62%; in test [9], -8.11%; in test [10], 2.08%; in test [11] it was 2.5%; in [12] it was -5.35%.

Regarding `Cc1ccc(CNCc2nnc3n2CC(C(F)(F)F)CC3)cc1` (stereo unspecified), the Percent Effect in [1] is -0.646%; in [2] it was 18.9%; in test [3], -2.64%; in test [4] it was 4.4%; in [5], 3.23%; in test [6] (30 µM), -11.3%. In addition, the Percent Effect in test [6] (33.3 µM) was -3.23%; in test [7], 8.5%; in [9], 11.6%; in test [10] it was 5.38%; in test [11], 13.6%; in test [12], -11.9%.

For the compound `Cn1cc(CC2CCN(C(=O)NCc3cn4ccsc4n3)C2)cn1` (stereo unspecified), the Percent Effect in test [1] is -6.21%; in test [2], 13.2%; in [3], -5.79%; in test [4], -0.407%; in test [5], 5.36%; in test [6] (30 µM) it was 2.7%. Besides, the Percent Effect in test [6] (33.3 µM) was -18.9%; in test [7], 12.2%; in test [9], 4.6%; in test [10], 6.38%; in test [11] it was 18.2%; in test [12], -14.5%.

As for `Cc1ccc([C@@H]2CN(S(=O)(=O)c3cccs3)C[C@H]2N(C)C)cc1`, the Percent Effect in test [1] was -5.74%; in test [2], 2.7%; in [3], -3.82%; in [4], 22.9%; in [5], 2.25%; in [6] (30 µM), -0.54%. In addition, the Percent Effect in test [6] (33.3 µM) was -0.744%; in test [7] it was 0.944%; in test [9], 22.4%; in test [10], 3.23%; in test [11] it was 13.6%; in test [12], -3.75%.

`CN(C)C(=O)[C@@H]1CCO[C@@H]2CCN(Cc3ccccc3)C[C@@H]21`: the Percent Effect in test [1] is -1.18%; in [2] it was 2.7%; in [3], -0.272%; in test [4] it was -1.07%; in [5] it was -6.45%; in test [6] (30 µM), -1.62%. Besides, the Percent Effect in test [6] (33.3 µM) was 2.92%; in test [7], 20.5%; in [9] it was 10%; in test [10], 7.92%; in [11] it was 8.54%; in [12], -0.0601%.

In the case of `COc1ccc(CN2C[C@@H](N(C)Cc3ccco3)[C@H]3OCCC[C@H]32)cc1`, the Percent Effect in [1] was -4.13%; in test [2] it was 5.33%; in [3], 8.07%; in test [4], 3.01%; in test [5], -5.71%; in test [6] (30 µM), -8.11%. For the same compound, the Percent Effect in test [6] (33.3 µM) was 0.699%; in test [7], 11%; in test [9], 9.72%; in [10], 3.19%; in test [11], 8.97%; in test [12] it was -3.71%.

Turning to `CC1=Nc2c(c(=O)[nH]n2C2CCCC2)C(c2cccc(O)c2)S1` (stereo unspecified), the Percent Effect was -2.38% in test [1]; -1.33% in [2]; 11.5% in [3]; 2.03% in test [4]; 1.38% in [5]; -1.62% in test [6] (30 µM). In addition, the Percent Effect was -1.23% in test [6] (33.3 µM); 11.3% in test [7]; 36.2% in test [9]; 14.8% in test [10]; 20.5% in test [11]; 0.661% in [12].
